According to PubChem BioAssay (NCI):
About 83,000 compounds went through this panel and 20% of them were active in at least one assay; those are over-represented in the sample as a whole.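 Percent growth is the endpoint: 0 to 100 indicates growth inhibition (40 means 60% inhibition), 0 means no net growth, and negative values indicate cell death.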 Activity calls are given as the source filed them. Rule for the calls: active = growth percent below 10; inactive = the rest.

Columns and labels:
Experiment in all cases: NCI-60 one-dose screen, 48 h (100 = growth as untreated, 0 = no growth, -100 = all killed)
Conditions in all cases: 10 µM unless noted
SR leukemia = tested on: SR leukemia
RPMI-8226 leukemia = tested on: RPMI-8226 leukemia
OVCAR-8 ovarian = tested on: OVCAR-8 ovarian
OVCAR-5 ovarian = tested on: OVCAR-5 ovarian
OVCAR-4 ovarian = tested on: OVCAR-4 ovarian
SK-OV-3 ovarian = tested on: SK-OV-3 ovarian
IGROV1 ovarian = tested on: IGROV1 ovarian
OVCAR-3 ovarian = tested on: OVCAR-3 ovarian
HS 578T breast = tested on: HS 578T breast
NCI/ADR-RES ovarian = tested on: NCI/ADR-RES ovarian
T-47D breast = tested on: T-47D breast
BT-549 breast = tested on: BT-549 breast
MDA-MB-435 melanoma = tested on: MDA-MB-435 melanoma
SW-620 colon = tested on: SW-620 colon
MCF7 breast = tested on: MCF7 breast
HCT-116 colon = tested on: HCT-116 colon
HCC-2998 colon = tested on: HCC-2998 colon
KM12 colon = tested on: KM12 colon

Measured: growth

Cc1ccc2[nH]c(=O)c3c(c2c1)Oc1ncn2nc(-c4ccco4)nc2c1C3c1ccc(Cl)cc1 (stereo unspecified)
active: SK-OV-3 ovarian -90.5%
inactive: SR leukemia 106% | RPMI-8226 leukemia 101% | OVCAR-8 ovarian 93.4% | OVCAR-5 ovarian 98.2% | OVCAR-4 ovarian 87.9% | IGROV1 ovarian 98% | OVCAR-3 ovarian 111% | HS 578T breast 93% | NCI/ADR-RES ovarian 94.9% | T-47D breast 89.4% | BT-549 breast 91.4% | MDA-MB-435 melanoma 98.5% | SW-620 colon 99% | MCF7 breast 86.7% | HCT-116 colon 89.6% | HCC-2998 colon 98.1% | KM12 colon 99.4%

COc1ccc(C(=O)N2NC(=O)/C(=C/c3ccccc3F)N=C2c2ccccc2)cc1
inactive: SR leukemia 104% | RPMI-8226 leukemia 119% | OVCAR-8 ovarian 101% | OVCAR-5 ovarian 108% | OVCAR-4 ovarian 106% | SK-OV-3 ovarian 112% | IGROV1 ovarian 107% | OVCAR-3 ovarian 114% | HS 578T breast 110% | NCI/ADR-RES ovarian 105% | T-47D breast 97.2% | BT-549 breast 106% | MDA-MB-435 melanoma 106% | SW-620 colon 111% | MCF7 breast 91.2% | HCT-116 colon 102% | HCC-2998 colon 97.8% | KM12 colon 106%

C=C[C@@H]1C[C@H](O)Cc2cc(F)ccc2N1
inactive: SR leukemia 73.6% | RPMI-8226 leukemia 73.2% | OVCAR-8 ovarian 102% | OVCAR-5 ovarian 95.7% | OVCAR-4 ovarian 101% | SK-OV-3 ovarian 104% | IGROV1 ovarian 131% | OVCAR-3 ovarian 102% | HS 578T breast 90.6% | NCI/ADR-RES ovarian 105% | T-47D breast 108% | BT-549 breast 96.9% | MDA-MB-435 melanoma 93.8% | SW-620 colon 98.7% | HCT-116 colon 103% | HCC-2998 colon 96.2% | KM12 colon 100%

N/C(=N\C(N)=N\c1nc2ccccc2s1)c1cccc(Br)c1
inactive: SR leukemia 33.2% | RPMI-8226 leukemia 83.3% | OVCAR-8 ovarian 72.6% | OVCAR-5 ovarian 95.2% | OVCAR-4 ovarian 107% | SK-OV-3 ovarian 129% | IGROV1 ovarian 66.4% | OVCAR-3 ovarian 103% | HS 578T breast 103% | NCI/ADR-RES ovarian 73.6% | T-47D breast 52.1% | BT-549 breast 79.1% | MDA-MB-435 melanoma 93.8% | SW-620 colon 102% | MCF7 breast 77.4% | HCT-116 colon 61.2% | HCC-2998 colon 108% | KM12 colon 66.5%
